aSyn yeast inh: qHTS of alpha-syn Inhibitors | Yeast expressing alpha-synuclein, growth rescue, BacTiter-Glo, 24 h | Potency, µM (highest dose often 46.1 µM), for the others: at the highest dose growth rescue (activation), actives largely listed as activators | 370,000 tested, 0.14% active; also: % of control where 0% means no effect; nearly all actives have a fitted effect of over 65% in size
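Screening used galactose-induced yeast with toxic alpha-synuclein levels, exposed to compound for 24 hr at 30 deg C. Cell growth, read with BacTiter-Glo luminescence, gave the measured signal.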
TDP-43 yeast inh: qHTS of TDP-43 Inhibitors. 410,000 tested, 1.8% active. TDP-43 expressing yeast growth rescue, BacTiter-Glo, 24 h. Potency, µM (titrated, usually from 46.1 µM), for the others: at the top dose growth rescue (activation), hits mostly activators. AID 652104, 2013; also: % of control where 0% means no effect; nearly all actives have a fitted effect of over 50% in size
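Yeast expressing TDP-43 (pregrown in raffinose, seeded at OD600=0.02 in galactose medium) exposed to compounds 24 hr at 30 deg C. Growth read by BacTiter-Glo luminescence; rescue of toxicity appears as increased signal.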
Abeta rescue: qHTS for compounds that reverse cellular toxicity of Amyloid beta (A-beta) peptide in yeast: Primary Screen | yeast expressing A-beta42, growth rescue, OD600, 48 h; response scale: 0% DMSO, 100% iron-clioquinol control | Potency, µM (top dose mostly 46.1 µM), usual class: activators | 410,000 tested, 0.063% active | AID 1347071, 2019; also: nearly all actives have a fitted effect of over 55% in size
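Yeast A-beta toxicity model in growth medium with pinned compounds, 48 h at 30 C; growth read as absorbance at 600 nm. Normalized to FeCl3/clioquinol equimolar mix (positive) and DMSO (negative).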
FUS suppressor: qHTS for Suppressors of FUS Proteinopathy: Primary screen using FUS-linked yeast assay; S. cerevisiae FUS-expressing, growth rescue, OD600, 24 h; Potency, µM (titrated, usually from 76.6 µM), most hits filed as activators; AID 1347120, 2019; 390,000 tested, 0.24% active;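 also: plate controls were DMSO vehicle for no effect and reference control for full effect; nearly all actives have a fitted effect of over 55% in size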
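Restored growth of FUS-toxic S. cerevisiae, read as 600 nm absorbance after 24 h at 30C in galactose medium (starting OD 0.005). Controls CP55940 and DMSO.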
Starred values were filed as active, the others as inactive; i = inactive; ? = inconclusive; . = no result given; [ ] = dose if it differs, or a comment. Only some compounds are listed: those with a hit (about 2.1% of all), similar ones and a draw of the others. Calls follow the shape of the dose curve; as a rule, active = well fitted curve in the direction sought with a large enough effect; inconclusive = small, poorly fitted or top-dose-only effect, or another doubt; inactive = no such curve, though single readings can be large; an effect the other way counts as inactive or inconclusive. Potency is read from the fitted curve at half-maximal effect.

SMILES	aSyn yeast inh	TDP-43 yeast inh	Abeta rescue	FUS suppressor
Cc1ccsc1/C=N/NC(=O)CSCc1ccc(Cl)cc1	?	14µM*	i	i
Cc1ccc(Cl)cc1N1CCN(Cc2cc3c(cc2O)CCC3)CC1	.	-4%	i	i
CC(C)=CC(=O)O[C@@H]1Cc2cc3ccc(=O)oc3cc2OC1(C)C	8%	14µM*	i	i
O=C(NCc1nc2ccccc2[nH]1)C1=C[C@H](c2ccccc2)C[C@H](OCCCCO)O1	1%	8%	i	i
CCC(=O)c1ccc(O)c(OC)c1	1%	0%	i	i
CC1CCCCN1C(=O)CSc1nc2ccccc2nc1Cc1ccc(Cl)cc1 (configuration not stated)	.	0%	i	25µM*
O=S(=O)(NCC(c1cccs1)S(=O)(=O)c1ccccc1)c1ccccc1 (configuration not stated)	.	2.8µM*	i	i
O=S(=O)(NCCNS(=O)(=O)c1cccs1)c1cccs1	1%	-24%	i	.
CC(=O)N1CCN(c2nc(-c3cccs3)nc3ccccc23)CC1	-2%	-17%	i	i
CCn1c(=O)cc(OCC(=O)NCCC(C)C)c2ccccc21	-2%	-5%	i	i
CC(=O)N1N=C(c2ccccc2)CC1c1cccc([N+](=O)[O-])c1 (configuration not stated)	4%	13µM*	i	i
CCOc1ccc(NC(=O)CC2C(=O)N(c3ccc(OC)cc3)C(=O)N2C2CCCCC2)cc1 (configuration not stated)	.	-12%	i	40µM*
Cc1ccccc1Nc1nc2ccccc2s1	-1%	20µM*	i	.
COCCN(C(=S)Nc1cc(C)cc(C)c1)C(C)c1cccnc1 (configuration not stated)	8%	-4%	i	i
CC1=C(CC(=O)c2ccccc2)C(=O)c2ccccc2C1=O	-2%	26%	i	.
CCN1CCSc2ccc(C(=O)NCc3ccccc3C)cc21	1%	35µM*	i	i
COC(=O)c1ccc(CNC(=O)COC(=O)CCC(=O)c2ccc(F)cc2)cc1	-2%	2%	i	.
COc1ccc(CCN=c2c([N+](=O)[O-])nn(-c3cccc(C)c3)n2O)cc1OC	-1%	18µM*	i	i
CC1=C(C(=O)N2CCc3ccccc32)C2(CCC(C)CC2)OC1=O (configuration not stated)	.	13µM*	i	i
Nc1c(-c2ccccc2)cnn1-c1cccc([N+](=O)[O-])c1	2%	20µM*	i	i
O=C(O)c1ccc2c(c1)C(=O)N(CCC1=CCCCC1)C2=O	5%	16%	i	i
C=CCc1cc(OC)ccc1OCC(O)CN1CCN(c2ccc(OC)cc2)CC1 (configuration not stated)	2%	16%	i	i
CCOc1ccc(CC(=O)NCCS(=O)(=O)N2CCN(c3ccccc3OC)CC2)cc1	.	14%	i	i
CCN(CC)c1nc(-c2ccc(C(C)(C)C)cc2)nc2ccccc12	.	11%	i	i
COc1ccccc1C/C(N)=N/OC(=O)c1ccc2c(c1)OCO2	-71%	?	i	i
SMILES	aSyn yeast inh	TDP-43 yeast inh	Abeta rescue	FUS suppressor
COc1cccc(N2CCN(C(=O)c3cc(-c4ccc(F)cc4)[nH]c3C)CC2)c1	?	0%	i	?
CCNc1nc(N2CCCCC2)nc(-n2nnc(C(=O)OCC)c2C)n1	0%	18µM*	i	i
c1cncc(-c2nnc(SCc3cccc4ccccc34)o2)c1	10%	16µM*	i	i
COC(=O)c1ccc(/C=N/OCC(=O)NCc2ccc(F)cc2)cc1	0%	32µM*	i	i
COc1cccc(C(=O)NNC(=O)c2ccc3ccccc3c2)c1	-12%	-15%	i	i
CC1CCN(c2cc(N)c(Cl)cc2[N+](=O)[O-])CC1	?	18µM*	i	i
Cc1occc1C(=O)NCc1cccs1	-2%	12%	i	i
CCc1ccc(N2C=C(C(=O)OC)C(c3ccc(OC)cc3)C(C#N)=C2N)cc1 (configuration not stated)	25µM*	?	i	?
Cc1cc(Nc2cc(Cl)ccc2C)n2nc(Cc3ccccc3)nc2n1	.	35µM*	i	i
Cc1cccc2cc(CNCC3CCCO3)c(Cl)nc12 (configuration not stated)	0%	-10%	i	?
O=C(CN1C(=O)C(c2ccccc2)Oc2cccnc21)NCc1ccccc1F (configuration not stated)	10%	?	i	i
COc1ccc2nc3cccc(OC)c3nc2c1	6%	22µM*	?	i
C[C@@H]1Cc2[nH][nH]c(=O)c2[C@H](c2ccc(Cl)cc2)O1	0%	29%	i	i
CC(=O)N(C(C)=O)N1C(=O)C2C3c4ccccc4C(c4ccccc43)C2C1=O (configuration not stated)	-21%	22µM*	i	i
CCSS(=O)(=O)c1cccc2cccnc12	-49%	-94%	i	i
COCCCNC(=O)c1cccc2c(-c3ccc(OC)cc3C)coc12	-17%	?	i	i
CC(O)CNCCNCc1c(OCc2ccccc2)ccc2ccccc12 (configuration not stated)	6%	-19%	i	i
COc1ccc(F)cc1S(=O)(=O)n1nnc2ccccc21	?	10µM*	i	?
Cc1ccc(C)c(CN2C(=O)c3ccccc3S(=O)c3ccc(C(=O)N4CCN(c5cccc(Cl)c5)CC4)cc32)c1 (configuration not stated)	.	-30%	i	10µM*
Cc1ccc(CN2CCN(/N=C\C(Br)=C\c3ccccc3)CC2)cc1	2%	13µM*	i	i
Cc1cc(Nc2cccc(C(=O)O)c2)n2nc(C)nc2n1	.	2%	i	i
O=C(NCCOc1ccccc1)C1Nc2ccc(C(F)(F)F)cc2C2c3ccccc3CC12 (configuration not stated)	-2%	5%	?	i
Cc1cccc(N(C)c2nc3ccccc3c3nnc(C)n23)c1	.	22µM*	i	i
CC[n+]1c(/C=C/C=C/N(C(C)=O)c2ccccc2)sc2ccccc21	-5%	-22%	i	18µM*
CCCN(CCC)C(=S)NC(=O)c1ccc(-c2ccccc2)cc1	-12%	14µM*	i	i
C[C@H](CO)N1C[C@H](C)[C@@H](CN(C)S(=O)(=O)c2ccc(F)cc2)Oc2ccc(NC(=O)Cc3cn(C)c4ccccc34)cc2C1=O	3%	9%	i	?
Cc1cccc(C)c1NC(=O)CN(C)C(=O)c1cccc(NS(=O)(=O)c2ccccc2)c1	-2%	-2%	i	i
Cc1ccc(-c2ccc(CN3C(C)C(=O)N(Cc4cn(Cc5ccco5)nn4)CCS3(=O)=O)cc2)cc1 (configuration not stated)	?	?	i	?
COc1ccc(C(C(=O)NCc2ccc(F)cc2)N(C(=O)c2csnn2)C2CC2)cc1 (configuration not stated)	-2%	-7%	i	i
